Test [1] deals with Plasmodium falciparum Sir2 (PF13_0152, Sir2A). Briefly: Plasmodium falciparum Sir2A binding compounds – biochemical, small-molecule microarray, 635 nm fluorescence, primary screen (AID 1098).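 Also: score merges spot fluorescence intensity with its signal-to-noise ratio.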 The note with it: fluorescence 635 nm, higher = more signal.
Test [2] can be described thus: probe aDKK1 binding to arrayed compounds – biochemical, biotinylated probe, 635/667 nm fluorescence, primary screen (AID 1099).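 Also: score merges 667nm spot fluorescence with signal to noise across triplicate slides.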 The following applies: small-molecule microarray, higher = more signal.
Test [3] is described as follows: probe aCHRDL2 binding to arrayed compounds – biochemical, biotinylated probe, 635/667 nm fluorescence, primary screen (AID 1100). The note with it: small-molecule microarray, higher = more signal.
Test [4] is described as follows: change in splice reporter luminescence, either direction, cell-based, HEK293, spliceosome inhibition project, primary screen (AID 1101).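 Also: HEK293 cells carrying a splicing-competent luciferase reporter gene; test concentration not given here.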 The note with it: HEK293 splicing luciferase reporter, 24 h, higher = more signal, called active from +8 up or from −8 down. Background: In a reporter assay the amount or activity of a reporter protein is the signal.
Test [5] addresses Fibroblast growth factor 10 (Homo sapiens) (UniProt O15520). Briefly: compounds binding fibroblast growth factor 10 – biochemical, small-molecule microarray, 635 nm fluorescence, primary screen (AID 1102). The note with it: FGF10 binding, fluorescence 635 nm, higher = more signal.
The subject of test [6] is glycogen synthase kinase-3 (GSK3A per assay name; protocol says GSK3B). Description: compounds binding glycogen synthase kinase-3 – biochemical, small-molecule microarray, 635 nm fluorescence, GSK3A, primary screen (AID 1103). Also: the record names both GSK3A and GSK3B. The following applies: fluorescence 635 nm, higher = more signal.
Test [7] concerns the target Epidermal growth factor receptor (Homo sapiens) (UniProt P00533). Description: compounds binding epidermal growth factor receptor – biochemical, small-molecule microarray, 635 nm fluorescence, primary screen (AID 1104).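 Also: score merges 667 nm emission intensity with spot signal to noise over triplicate slides.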 The note with it: EGFR binding, higher = more signal.
Test [8] concerns the target Follistatin-related protein 3 (Homo sapiens) (UniProt O95633). Description: compounds binding follistatin-related protein 3 – biochemical, small-molecule microarray, 635 nm fluorescence, primary screen (AID 1105).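 Also: score merges emission near 667 nm and signal to noise per printed spot across three slides.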 The following applies: FSTL3 binding, higher = more signal.
The target in test [9] is Dickkopf-related protein 1 (Homo sapiens) (UniProt O94907). Briefly: small molecules binding DKK1 protein – biochemical, small-molecule microarray, 635 nm fluorescence scan, primary screen (AID 1106).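 Also: score merges emission near 667 nm with signal to noise over three replicate slides.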 The note with it: higher = more signal.
Dickkopf-related protein 1 (Homo sapiens), sequence (O94907 whole entry, looked up): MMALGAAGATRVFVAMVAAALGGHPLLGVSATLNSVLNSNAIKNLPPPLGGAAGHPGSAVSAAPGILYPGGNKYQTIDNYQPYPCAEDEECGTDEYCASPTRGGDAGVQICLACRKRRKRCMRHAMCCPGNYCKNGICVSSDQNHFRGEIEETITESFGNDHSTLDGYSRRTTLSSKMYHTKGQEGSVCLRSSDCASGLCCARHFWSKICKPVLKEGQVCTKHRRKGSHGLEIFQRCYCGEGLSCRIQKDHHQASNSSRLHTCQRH
Test [10] has as its system Inhibin beta A chain (activin A). Description: small molecules binding activin A – biochemical, small-molecule microarray, 635 nm fluorescence scan, primary screen (AID 1107).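 Also: mouse activin A protein probed at 4.33 µg/mL on printed slides; score merges bound-protein fluorescence near 667 nm with spot signal-to-noise.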 The following applies: INHBA, higher = more signal.
The test system of test [11] is Human papillomavirus type 1a protein E7 (residues 44-93). Briefly: small molecules binding HPV E7 44-93 – biochemical, small-molecule microarray, residues 44-93, 635 nm fluorescence, primary screen (AID 1108).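 Also: E7 fragment applied at 1 µg/mL in TBST for 1 h at 4 C; score combines spot fluorescence with its signal to noise ratio.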 The following applies: fluorescence 635 nm, higher = more signal.
Test [12] in a line: hepatitis C replication reporter changes, two-sided – Huh7 cells, luciferase reporter, HCV replication inhibitor project, primary screen (AID 1109).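 Also: huh7 hepatoma cells harbouring a luciferase neomycin HCV replicon reporter; luciferase luminescence as measure of HCV replicon replication; test concentration not given here.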 The note with it: Huh7 HCV replicon luciferase reporter, 48 h; higher = more signal.
Test [13] has as its target Left-right determination factor 2 (Homo sapiens) (UniProt O00292). Description: small molecules binding LEFTY2 protein – biochemical, small-molecule microarray, 635 nm fluorescence scan, primary screen (AID 1110). The note with it: higher = more signal.
Test [14] addresses Calmodulin-1 (Homo sapiens) (UniProt P0DP23). Briefly: small molecules binding calmodulin-1 with EGTA – biochemical, small-molecule microarray, Cy5-labelled CALM1, profiling panel (AID 1111).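 Also: labelled calmodulin applied in Tris saline Tween buffer holding calcium plus EGTA and DTT.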 The note with it: Cy5-CALM1 binding fluorescence, higher = more signal.
The target is the same in test [15]. Briefly: small molecules binding Ca-loaded calmodulin-1 – biochemical, small-molecule microarray, Cy5-labelled CALM1, plus calcium, artefact control for SMM control-protein annotation, profiling panel (AID 1112).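 Also: score merges spot fluorescence with signal to noise from triplicate slides.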 The note with it: Cy5-CALM1 binding fluorescence, higher = more signal.
A short description of test [16]: probe aWnt5a binding to arrayed compounds – biochemical, biotinylated probe, 635/667 nm fluorescence, primary screen (AID 1113).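 Also: score merges 667 nm fluorescence intensity with signal-to-noise per printed feature.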 The following applies: small-molecule microarray, higher = more signal.
Test [17] in a line: probe aShh binding to arrayed compounds – biochemical, biotinylated probe, 635/667 nm fluorescence, primary screen (AID 1114).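 Also: probe is biotin-labelled aShh protein from a stem cell growth factor screen; measures binding of labelled protein to compounds printed on the slide; score merges feature fluorescence at 667 nm with signal-to-noise.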 The note with it: small-molecule microarray, higher = more signal.
Test [18] can be described thus: probe aNog binding to arrayed compounds – biochemical, biotinylated probe, 635/667 nm fluorescence, primary screen (AID 1115).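 Also: probe is biotinylated aNog protein used at 0.15 µg/mL for 1 h at 4 C; z-score combines 667 nm fluorescence of each spot with its signal to noise.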 The note with it: small-molecule microarray, higher = more signal.
In test [19] the target is Torsin-1A-interacting protein 1 (Homo sapiens) (UniProt Q5JTV8). Description: compound microarray binding of lysate hLAP1 – cell lysate, small-molecule microarray, COS7 lysate, 635/667 nm fluorescence, primary screen (AID 1116). The following applies: 635 nm fluorescence, higher = more signal.
Torsin-1A-interacting protein 1 (Homo sapiens), sequence (Q5JTV8 whole entry, looked up): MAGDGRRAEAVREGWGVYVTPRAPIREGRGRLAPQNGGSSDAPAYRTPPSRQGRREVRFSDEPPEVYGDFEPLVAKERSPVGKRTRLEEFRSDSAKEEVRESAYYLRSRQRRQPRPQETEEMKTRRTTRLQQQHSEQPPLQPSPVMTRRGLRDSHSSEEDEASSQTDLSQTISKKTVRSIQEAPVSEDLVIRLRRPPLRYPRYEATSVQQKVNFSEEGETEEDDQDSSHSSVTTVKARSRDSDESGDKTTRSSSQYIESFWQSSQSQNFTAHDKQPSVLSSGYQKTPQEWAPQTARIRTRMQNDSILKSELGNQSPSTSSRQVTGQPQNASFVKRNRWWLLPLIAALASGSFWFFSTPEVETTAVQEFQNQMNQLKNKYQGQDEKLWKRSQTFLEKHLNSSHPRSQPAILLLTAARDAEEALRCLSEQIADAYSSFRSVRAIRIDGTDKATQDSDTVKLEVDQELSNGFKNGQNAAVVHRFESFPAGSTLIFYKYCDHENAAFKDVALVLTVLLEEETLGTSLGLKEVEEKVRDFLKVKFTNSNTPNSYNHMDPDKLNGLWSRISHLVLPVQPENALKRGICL
The target of test [20] is Alpha-bungarotoxin (Bungarus multicinctus) (UniProt P60615). Description: compounds binding labelled alpha-BTX control protein – biochemical, small-molecule microarray, Alexa647 label, 635/667 nm fluorescence, artefact control for SMM control protein annotation, profiling panel (AID 1117). The following applies: alpha-BTX-A647 binding fluorescence, higher = more signal.
Alpha-bungarotoxin (Bungarus multicinctus), sequence (P60615 whole entry, looked up): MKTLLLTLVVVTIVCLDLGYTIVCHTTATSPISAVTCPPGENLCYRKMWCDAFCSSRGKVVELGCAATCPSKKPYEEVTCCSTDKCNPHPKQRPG

SMILES strings stand for the structures. Active and inactive are the calls of the source.

We go through five compounds from PubChem BioAssay.

Follistatin-related protein 3 (Homo sapiens), sequence (O95633 whole entry, looked up): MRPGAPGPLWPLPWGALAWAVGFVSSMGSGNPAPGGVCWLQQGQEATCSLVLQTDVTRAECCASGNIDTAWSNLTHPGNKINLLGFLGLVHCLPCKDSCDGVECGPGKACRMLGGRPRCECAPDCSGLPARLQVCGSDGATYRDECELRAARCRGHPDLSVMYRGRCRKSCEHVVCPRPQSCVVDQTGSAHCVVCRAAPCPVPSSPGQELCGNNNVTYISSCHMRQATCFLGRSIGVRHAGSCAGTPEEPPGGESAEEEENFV
Left-right determination factor 2 (Homo sapiens), sequence (O00292 whole entry, looked up): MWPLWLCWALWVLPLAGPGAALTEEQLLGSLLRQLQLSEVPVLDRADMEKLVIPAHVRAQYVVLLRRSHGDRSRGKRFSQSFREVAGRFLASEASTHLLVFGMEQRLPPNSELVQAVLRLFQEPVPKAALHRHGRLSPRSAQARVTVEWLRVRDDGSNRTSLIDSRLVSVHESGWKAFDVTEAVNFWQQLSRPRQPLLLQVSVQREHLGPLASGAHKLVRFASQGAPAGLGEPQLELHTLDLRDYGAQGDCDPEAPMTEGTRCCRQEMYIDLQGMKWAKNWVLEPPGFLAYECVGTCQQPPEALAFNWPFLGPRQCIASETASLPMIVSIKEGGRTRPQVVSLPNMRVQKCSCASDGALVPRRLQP
Fibroblast growth factor 10 (Homo sapiens), sequence (O15520 whole entry, looked up): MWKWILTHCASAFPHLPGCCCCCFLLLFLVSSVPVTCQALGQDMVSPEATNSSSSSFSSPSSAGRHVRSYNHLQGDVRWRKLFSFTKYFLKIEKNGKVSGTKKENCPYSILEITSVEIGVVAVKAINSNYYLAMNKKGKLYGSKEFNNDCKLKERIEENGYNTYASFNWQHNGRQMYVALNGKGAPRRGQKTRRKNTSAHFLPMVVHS
Epidermal growth factor receptor (Homo sapiens), sequence (P00533 whole entry, looked up): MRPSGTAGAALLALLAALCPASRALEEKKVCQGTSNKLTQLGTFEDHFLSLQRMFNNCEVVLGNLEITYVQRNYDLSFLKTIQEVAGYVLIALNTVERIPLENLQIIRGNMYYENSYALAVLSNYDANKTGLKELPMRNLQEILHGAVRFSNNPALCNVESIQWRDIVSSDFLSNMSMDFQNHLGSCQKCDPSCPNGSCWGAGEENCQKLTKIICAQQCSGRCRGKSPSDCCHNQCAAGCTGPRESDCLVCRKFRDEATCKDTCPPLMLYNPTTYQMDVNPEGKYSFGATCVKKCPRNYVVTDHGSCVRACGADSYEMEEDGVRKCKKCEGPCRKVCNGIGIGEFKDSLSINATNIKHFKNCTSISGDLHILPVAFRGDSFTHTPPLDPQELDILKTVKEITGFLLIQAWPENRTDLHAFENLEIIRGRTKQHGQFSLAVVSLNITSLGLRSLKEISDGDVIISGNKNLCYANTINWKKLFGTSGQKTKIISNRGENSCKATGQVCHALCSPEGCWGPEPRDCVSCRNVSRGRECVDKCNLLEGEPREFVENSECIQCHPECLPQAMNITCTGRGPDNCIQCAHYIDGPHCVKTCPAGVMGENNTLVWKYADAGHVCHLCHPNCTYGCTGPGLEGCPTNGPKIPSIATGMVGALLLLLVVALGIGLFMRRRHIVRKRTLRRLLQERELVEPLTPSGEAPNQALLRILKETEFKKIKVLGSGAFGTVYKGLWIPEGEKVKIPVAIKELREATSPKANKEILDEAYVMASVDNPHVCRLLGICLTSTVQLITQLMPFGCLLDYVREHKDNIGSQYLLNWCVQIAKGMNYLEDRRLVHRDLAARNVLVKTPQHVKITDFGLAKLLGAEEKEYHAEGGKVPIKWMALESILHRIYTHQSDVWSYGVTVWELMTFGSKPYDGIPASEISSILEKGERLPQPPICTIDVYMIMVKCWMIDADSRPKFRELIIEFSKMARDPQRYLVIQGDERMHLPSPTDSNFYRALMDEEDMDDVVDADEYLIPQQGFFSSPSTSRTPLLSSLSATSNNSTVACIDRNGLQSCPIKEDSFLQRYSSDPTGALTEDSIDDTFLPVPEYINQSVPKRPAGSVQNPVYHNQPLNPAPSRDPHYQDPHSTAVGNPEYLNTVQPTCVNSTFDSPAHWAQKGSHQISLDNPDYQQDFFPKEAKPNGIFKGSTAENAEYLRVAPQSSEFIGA

For the compound `O=C1NC(=O)C2C1C=CC(C(O)c1c(F)cccc1Cl)N2Nc1ccc(Cl)cc1Cl` (stereo not given), the composite z-score was 1.49 in test [1]; 1.4 in test [2]; 1.41 in test [3]; 0.185 in test [5]; 0.249 in test [6]; -0.391 in [7]. Also, the composite z-score in [8] is 0.0256; in [9], -0.367; in test [10], 1.29; in test [11], 0.635; in [13], -0.536; in test [14] it was 2.33. Further, the composite z-score in test [15] turned out to be 1.01; in test [16] it was 0.0923; in [17], 0.0782; in test [18], 1.42; in test [19] it was 2.71; in test [20] it was 2.76. The z-score in test [4] was 1.57 (inactive); in [12], -0.133.

`CCCCC=C[C@@H](NC(=O)c1ccc(-c2ccccc2)cc1)c1ccccc1`: the composite z-score in [1] stood at 0.379; in test [2], 0.0006; in test [3] it was 0.087; in [5] it was 0.462; in test [6], 1.08; in test [7], 0.0139. Further, the composite z-score was -0.203 in test [8]; 0.381 in test [9]; 0.183 in test [10]; 1.31 in test [11]; 0.184 in test [13]; 0.107 in test [14]. Besides, the composite z-score in test [15] is 0.506; in test [16] it was 0.123; in test [17] it was 0.934; in test [18] it was 0.964; in test [19], 1.11; in [20], 0.401. Moreover, the z-score was 2.94 (inactive) in [4] and -2.21 in test [12].

Take `C=CCOC(=O)[C@H]1[C@@H]2C(=O)O[C@@H](c3ccccc3)[C@@H](c3ccccc3)N2[C@@H](c2ccc(OCCOC(=O)[C@H]3C[C@H]4C(=O)N[C@@H](CCCCNC(C)=O)C(=O)N4[C@H]3c3ccc(O)cc3)cc2)[C@]12C(=O)Nc1ccccc12`: the composite z-score is 0.611 in [1]; 0.258 in test [2]; 0.493 in test [3]; 0.776 in test [5]; 1.28 in test [6]; 0.915 in [7]. Besides, the composite z-score in [8] amounted to 0.932; in test [9] it was 1.31; in test [10], 0.351; in test [11], 0.94; in test [13] it was 0.594; in [14], 1.03. Moreover, the composite z-score in [15] was 0.328; in test [16] it was -0.124; in test [17] it was 0.157; in test [18], 0.0322; in [19], 1.67; in [20], 1.89. Also, the z-score is -1.18 (inactive) in test [4] and -0.103 in test [12].

In the case of `COCC1=C2[C@@H](CCc3ccccc3)OB(O)C[C@@H]2[C@@H]2C(=O)C=CC(=O)[C@@H]2C1`, the composite z-score in test [1] is 0.367; in test [2], -0.0473; in [3], -0.0343; in test [5], 0.378; in [6], 0.679; in [7], 0.149. The composite z-score turned out to be 0.647 in [8]; 0.489 in test [9]; 0.27 in test [10]; 1.01 in [11]; 0.363 in test [13]; 1.03 in [14]. Besides, the composite z-score in test [15] is 0.344; in test [16], -0.101; in test [17], 0.0684; in test [18], 0.26; in [19] it was 0.236; in test [20] it was 1.43. Moreover, the z-score was 1.2 (inactive) in test [4] and -2.08 in test [12].

With `CN1C(=O)C2C=CC(C(O)c3cccc(O)c3)N(Nc3ccccc3)C2C1=O` (stereo not given), the composite z-score is 1.15 in test [1]; 0.14 in test [2]; 0.285 in [3]; 0.517 in test [5]; -0.236 in test [6]; -0.288 in test [7]. Moreover, the composite z-score in test [8] is -0.0255; in test [9], -0.208; in test [10], 0.866; in test [11], -0.286; in test [13] it was 0.13; in test [14] it was -0.185. In addition, the composite z-score in test [15] was -0.09; in test [16], 0.0597; in [17] it was 1.72; in test [18], 0.582; in test [19], 0.203; in [20], 0.041. In addition, the z-score in test [4] was 1.27 (inactive); in [12], 0.359.
